# Counter-ions that a name gives are not always drawn.
# Assays:
# Details in all cases: 10 µM; exposure time: 3 h pre-incubation + 3 h imaging
# [1] = system: Danio rerio larvae (5 dpf); experiment: habituation to 1-s acoustic pulses, difference vs DMSO (percentage points (treated minus DMSO)); higher = more of the behaviour than the DMSO vehicle control
# Method in brief: (§1)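 5-dpf wild-type zebrafish larvae in 96-well ProxiPlates were exposed to library drugs at 10 µM (diluted 1000× from DMSO stocks into egg water). There were 48 larvae per drug, exposed 3 h before and 3 h during imaging at 28.5 °C. Images taken every 6 s covered a 3-h program of rest, moving coloured lines and acoustic pulses, and an ImageJ macro scored movement and upper-half location. Each behaviour score is the treated-group mean minus the DMSO vehicle mean, in percentage points.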
# [2] = system: Danio rerio larvae (5 dpf); experiment: optomotor response to red moving lines, difference vs DMSO (percentage points (treated minus DMSO)); higher = more of the behaviour than the DMSO vehicle control
# Method in brief: as §1
# [3] = system: Danio rerio larvae (5 dpf); experiment: activity during period 15 (no stimuli), difference vs DMSO (percentage points (treated minus DMSO)); higher = more of the behaviour than the DMSO vehicle control
# Method in brief: as §1
# [4] = system: Danio rerio larvae (5 dpf); experiment: activity during first hour (no stimuli), difference vs DMSO (percentage points (treated minus DMSO)); higher = more of the behaviour than the DMSO vehicle control
# Method in brief: as §1
# [5] = system: Danio rerio larvae (5 dpf); experiment: optomotor response to green moving lines, difference vs DMSO (percentage points (treated minus DMSO)); higher = more of the behaviour than the DMSO vehicle control
# Method in brief: as §1
# [6] = system: Danio rerio larvae (5 dpf); experiment: startle response to 20-s acoustic pulses, difference vs DMSO (percentage points (treated minus DMSO)); higher = more of the behaviour than the DMSO vehicle control
# Method in brief: as §1
# [7] = system: Danio rerio larvae (5 dpf); experiment: excitability to 1-s acoustic pulses, difference vs DMSO (percentage points (treated minus DMSO)); higher = more of the behaviour than the DMSO vehicle control
# Method in brief: as §1
# [8] = system: Danio rerio larvae (5 dpf); experiment: optomotor response to blue moving lines, difference vs DMSO (percentage points (treated minus DMSO)); higher = more of the behaviour than the DMSO vehicle control
# Method in brief: as §1
# [9] = system: Danio rerio larvae (5 dpf); experiment: optomotor response to fast red moving lines, difference vs DMSO (percentage points (treated minus DMSO)); higher = more of the behaviour than the DMSO vehicle control
# Method in brief: as §1
structure (smiles),measurement,setting,value
C[C@H]1C[C@@H]2[C@H]([C@@H](O)C[C@@]3(C)[C@H]2CC[C@]3(O)C(=O)CO)[C@@]2(C)C=CC(=O)C=C12 [Methylprednisolone],habituation to 1-s acoustic pulses,[1],-1.22
same,optomotor response to red moving lines,[2],-1.93
same,activity during period 15,[3],-4.72
same,activity during first hour,[4],0.814
COc1cc([C@@H]2c3cc4c(cc3[C@@H](O[C@@H]3O[C@@H]5CO[C@@H](C)O[C@H]5[C@H](O)[C@H]3O)[C@H]3COC(=O)[C@H]23)OCO4)cc(OC)c1O [Etoposide],optomotor response to red moving lines,[2],2.25
same,activity during period 15,[3],-4.13
same,activity during first hour,[4],3.81
same,optomotor response to green moving lines,[5],-0.812
same,startle response to 20-s acoustic pulses,[6],-1.98
OC(c1cc(C(F)(F)F)nc2c(C(F)(F)F)cccc12)C1CCCCN1 (configuration not stated) [Mefloquine hydrochloride],excitability to 1-s acoustic pulses,[7],14
same,activity during period 15,[3],-1.13
same,activity during first hour,[4],-1.64
same,optomotor response to blue moving lines,[8],10.8
Nc1cccc2c1CN(C1CCC(=O)NC1=O)C2=O (configuration not stated) [Lenalidomide],optomotor response to red moving lines,[2],6.24
same,activity during period 15,[3],4.34
same,activity during first hour,[4],-5.68
same,optomotor response to blue moving lines,[8],3.02
same,startle response to 20-s acoustic pulses,[6],-5.01
same,optomotor response,[9],-0.414
OCCN1C[C@H](O)[C@@H](O)[C@H](O)[C@H]1CO [Miglitol],habituation to 1-s acoustic pulses,[1],0.997
same,activity during first hour,[4],-1.33
same,optomotor response to blue moving lines,[8],5.95
same,optomotor response to green moving lines,[5],2.58
same,startle response to 20-s acoustic pulses,[6],-1.17
Cc1c(-c2ccc(O)cc2)n(Cc2ccc(OCCN3CCCCCC3)cc2)c2ccc(O)cc12 [Bazedoxifene acetate],excitability to 1-s acoustic pulses,[7],16
same,activity during period 15,[3],-15.7
same,activity during first hour,[4],-12.7
same,optomotor response to green moving lines,[5],-2.2
same,startle response to 20-s acoustic pulses,[6],-4.17
same,optomotor response,[9],0.818
CO[C@H]1/C=C/O[C@@]2(C)Oc3c(C)c(O)c4c(O)c(c5c(nc6cc(C)ccn65)c4c3C2=O)NC(=O)/C(C)=C\C=C\[C@H](C)[C@H](O)[C@@H](C)[C@@H](O)[C@@H](C)[C@H](OC(C)=O)[C@@H]1C [Rifaximin],optomotor response to red moving lines,[2],0.313
same,activity during period 15,[3],-11.6
same,activity during first hour,[4],-0.0836
same,optomotor response to green moving lines,[5],0.563
same,startle response to 20-s acoustic pulses,[6],2.34
same,optomotor response,[9],-3.87
CN(CCOc1ccc(CC2SC(=O)NC2=O)cc1)c1ccccn1 (configuration not stated) [Rosiglitazone],optomotor response to red moving lines,[2],-2.8
same,activity during period 15,[3],7.42
same,activity during first hour,[4],2.2
same,startle response to 20-s acoustic pulses,[6],-1.12
N#Cc1ccc2[nH]cc(CCCCN3CCN(c4ccc5oc(C(N)=O)cc5c4)CC3)c2c1 [Vilazodone hydrochloride],activity during period 15,[3],-28.4
same,activity during first hour,[4],-24.1
same,optomotor response to green moving lines,[5],-30.3
same,optomotor response,[9],-38.2
CC(C)c1nc(N(C)S(C)(=O)=O)nc(-c2ccc(F)cc2)c1/C=C/[C@@H](O)C[C@@H](O)CC(=O)O [Rosuvastatin calcium],habituation to 1-s acoustic pulses,[1],0.315
same,excitability to 1-s acoustic pulses,[7],-0.497
same,optomotor response to red moving lines,[2],7.07
same,activity during first hour,[4],3.37
OCCN(CCO)c1nc(N2CCCCC2)c2nc(N(CCO)CCO)nc(N3CCCCC3)c2n1 [Dipyridamole],optomotor response to red moving lines,[2],-6.85
same,activity during first hour,[4],-0.789
COC(c1ccccc1)(c1ccccc1)[C@H](Oc1nc(C)cc(C)n1)C(=O)O [Ambrisentan],activity during first hour,[4],1.9
same,optomotor response to green moving lines,[5],-4.71
CC(=O)Oc1cc2c(s1)CCN(C(C(=O)C1CC1)c1ccccc1F)C2 (configuration not stated) [Prasugrel],excitability to 1-s acoustic pulses,[7],5.57
same,optomotor response to red moving lines,[2],5.97
same,activity during first hour,[4],-1.24
same,optomotor response to green moving lines,[5],-2.39
same,optomotor response,[9],-8.05
Clc1ccc2nsnc2c1NC1=NCCN1 [Tizanidine hydrochloride],habituation to 1-s acoustic pulses,[1],-2.36
same,optomotor response to red moving lines,[2],18.1
same,activity during first hour,[4],-14.2
COc1ccc(Cl)cc1C(=O)NCCc1ccc(S(=O)(=O)NC(=O)NC2CCCCC2)cc1 [Glibenclamide],optomotor response to red moving lines,[2],10.2
same,activity during first hour,[4],1.18
same,optomotor response to green moving lines,[5],9.49
COc1ccccc1OCCNCC(O)COc1cccc2[nH]c3ccccc3c12 (configuration not stated) [Carvedilol],excitability to 1-s acoustic pulses,[7],21
same,optomotor response to red moving lines,[2],1.15
same,activity during period 15,[3],-6.43
same,activity during first hour,[4],-9.72
CC(CCc1ccc(O)cc1)NCCc1ccc(O)c(O)c1 (configuration not stated) [Dobutamine hydrochloride],excitability to 1-s acoustic pulses,[7],5.75
same,activity during first hour,[4],-1.97
same,optomotor response to green moving lines,[5],4.26
same,optomotor response,[9],-7.53
CCCCCOC(=O)Nc1nc(=O)n([C@@H]2O[C@H](C)[C@@H](O)[C@H]2O)cc1F [Capecitabine],optomotor response to red moving lines,[2],4.71
same,activity during period 15,[3],2.91
same,activity during first hour,[4],6.31
same,startle response to 20-s acoustic pulses,[6],3
Nc1nc2c(ncn2COCCO)c(=O)[nH]1 [Acyclovir],habituation to 1-s acoustic pulses,[1],1.89
same,activity during first hour,[4],-2
same,optomotor response to green moving lines,[5],0.472
same,startle response to 20-s acoustic pulses,[6],0.665
same,optomotor response,[9],4.83
NC(=O)OCC(COC(N)=O)c1ccccc1 [Felbamate],habituation to 1-s acoustic pulses,[1],2.95
same,optomotor response to red moving lines,[2],-9.28
same,activity during first hour,[4],-2.12
same,optomotor response to green moving lines,[5],-9.03
OC(CNCC(O)C1CCc2cc(F)ccc2O1)C1CCc2cc(F)ccc2O1 (configuration not stated) [Nebivolol hydrochloride],excitability to 1-s acoustic pulses,[7],15.9
same,optomotor response to red moving lines,[2],-16.2
same,activity during first hour,[4],4.97
same,optomotor response to blue moving lines,[8],-16.6
O=C(NCC1CCCCN1)c1cc(OCC(F)(F)F)ccc1OCC(F)(F)F (configuration not stated) [Flecainide acetate],habituation to 1-s acoustic pulses,[1],-2.35
same,optomotor response to red moving lines,[2],-9.35
same,activity during first hour,[4],0.441
same,optomotor response to blue moving lines,[8],9.21
CCCc1nn(C)c2c(=O)[nH]c(-c3cc(S(=O)(=O)N4CCN(C)CC4)ccc3OCC)nc12 [Sildenafil citrate],activity during first hour,[4],-13.4
same,optomotor response to green moving lines,[5],-1.55
CC(=O)Nc1ccc(O)cc1 [Acetaminophen],activity during first hour,[4],5.63
same,optomotor response to blue moving lines,[8],5.11
same,optomotor response,[9],-11.2
O=C(Nc1c(Cl)cncc1Cl)c1ccc(OC(F)F)c(OCC2CC2)c1 [Roflumilast],habituation to 1-s acoustic pulses,[1],-1.13
same,excitability to 1-s acoustic pulses,[7],16.7
same,optomotor response to red moving lines,[2],0.247
same,activity during first hour,[4],-15.3
same,optomotor response to green moving lines,[5],-11.7

# Source: the supplement of paper PMC9023506
